# Measured values reported in PubChem BioAssay AID651662 (NMMLSC, 2012).
# Active and inactive are the calls of the source.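 The calls were made as follows: active = fitted concentration giving half the fluorescence drop below 100 µM; inactive = the rest.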
# Experiment: compound effects, K562 without functional ABCB6 – cell-based, flow cytometry, PowderSet01 powders, counter-screen for ABCB6 inhibitor project, dose response (AID 651662)
# Conditions: K562 empty-vector cells, 1 h; series mostly up to 100 µM
row,Compound,outcome
1,CC(=O)Nc1ccc(NC(=O)c2nc(S(=O)(=O)Cc3cccc(C)c3)ncc2Cl)cc1,inactive
2,CCOc1ccccc1NC(=O)c1nc(S(=O)(=O)Cc2cccc(C)c2)ncc1Cl,inactive
3,CCc1ccc(NC(=O)c2nc(S(=O)(=O)Cc3ccccc3)ncc2Cl)cc1,inactive
4,CC(=O)Nc1ccc(NC(=O)c2nc(S(=O)(=O)Cc3ccccc3)ncc2Cl)cc1,inactive
